TPT1 inhibitor: inhibitors of Candida albicans tRNA 2'-phosphotransferase TPT1 | recombinant caTPT1, FP RNA substrate dephosphorylation | inhibition, % at 5 µM | actives 0.81% (n = 300,000);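 active = inhibition above the mean of all tested compounds plus 3 SD, set per screening campaign, cut at about 24% in these data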
IDE act: boosts human insulin-degrading enzyme activity in HEK cells | P14735 | FAbeta-B cleavage, fluorescence polarization; 0% vehicle, 100% cell-free pure enzyme wells | activation, % at 5.96 µM | actives 0.073% (n = 340,000);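 active = activation above the mean of all tested compounds plus 3 SD, set per screening campaign, cut at about 17% in these data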
Target sequence (P14735 whole entry, looked up): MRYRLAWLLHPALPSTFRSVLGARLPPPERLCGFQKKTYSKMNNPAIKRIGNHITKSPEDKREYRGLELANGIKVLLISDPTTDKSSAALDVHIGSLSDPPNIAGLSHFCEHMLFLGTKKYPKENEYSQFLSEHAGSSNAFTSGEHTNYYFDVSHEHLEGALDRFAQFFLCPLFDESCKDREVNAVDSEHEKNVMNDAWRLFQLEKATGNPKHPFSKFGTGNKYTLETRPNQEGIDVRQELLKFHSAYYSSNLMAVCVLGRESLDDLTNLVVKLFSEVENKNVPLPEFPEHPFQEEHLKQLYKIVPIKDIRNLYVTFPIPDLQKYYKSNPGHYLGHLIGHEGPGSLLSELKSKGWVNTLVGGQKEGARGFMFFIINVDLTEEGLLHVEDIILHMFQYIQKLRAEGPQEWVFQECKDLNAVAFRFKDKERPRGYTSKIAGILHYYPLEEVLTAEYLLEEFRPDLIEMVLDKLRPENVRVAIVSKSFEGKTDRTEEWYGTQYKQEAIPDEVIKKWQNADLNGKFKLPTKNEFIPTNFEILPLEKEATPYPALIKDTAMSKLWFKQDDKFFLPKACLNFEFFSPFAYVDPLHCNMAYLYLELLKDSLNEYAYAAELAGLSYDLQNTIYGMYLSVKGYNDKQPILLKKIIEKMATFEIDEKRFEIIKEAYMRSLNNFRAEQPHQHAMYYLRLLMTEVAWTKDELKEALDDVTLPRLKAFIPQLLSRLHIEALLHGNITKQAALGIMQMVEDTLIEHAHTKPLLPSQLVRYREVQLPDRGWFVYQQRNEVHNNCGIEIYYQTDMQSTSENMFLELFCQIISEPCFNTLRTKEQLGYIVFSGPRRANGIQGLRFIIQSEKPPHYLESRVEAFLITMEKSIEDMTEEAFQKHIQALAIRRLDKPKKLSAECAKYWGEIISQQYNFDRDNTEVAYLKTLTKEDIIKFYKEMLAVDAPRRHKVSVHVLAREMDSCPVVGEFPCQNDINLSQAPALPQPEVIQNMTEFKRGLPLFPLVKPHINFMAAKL
Myeloid diff MLP: promotes myeloid progenitor differentiation | ER-HoxA9 myeloid progenitors, lysozyme-GFP differentiation, flow cytometry | calls only at 10 µM | actives 1% (n = 360,000) | AID 624256;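 active = normalized GFP-positive differentiation at or above the plate's own cutoff, the solvent-only control mean plus 3 SD; inconclusive = no clear call, values can overlap the other calls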;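 also: cells exposed to compound for four days before flow analysis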
CRFBP-R2 agonist: agonists of human CRF-binding protein/CRF-R2 receptor complex; HEK293 CRF-R2/CRF-BP, calcium dye fluorescence (FLIPR); percent of saturating CRF peptide response; activation, % at 13.2 µM; actives 0.46% (n = 350,000);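 active = activation of at least 50%, plus an integration ratio under a set limit after plate pattern correction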
CRFR2-BP antag: CRF-BP/CRF-R2 complex antagonism | AID 588475 | actives 0.59% (n = 350,000) | HEK293 CRF-R2/CRF-BP, CRF-induced calcium fluorescence | inhibition, % at 11.8 µM;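 active = inhibition of the ligand-induced calcium signal above about 50% at the single tested concentration, limit read from the data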
IDE cell inh: inhibitors of human insulin-degrading enzyme in cells; P14735; HEK cells, FAbetaB cleavage, fluorescence polarization; inhibition, % at 5.59 µM; actives 0.41% (n = 320,000); AID 434962;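 active = percent inhibition above the average of all tested compounds plus 3 SD, set per screening campaign, cut at about 16% in these data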;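 also: IDE supplied by intact live HEK cells; FP after avidin binding of uncleaved biotin substrate so inhibition keeps polarization high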
A number is an active result; – = inactive; ? = inconclusive; · = not tested or not shown; + = active, no number; ! = a repeat was not active. Most compounds without a hit are left out; they make up all but 2.6% or so of the library.

SMILES	TPT1 inhibitor	IDE act	Myeloid diff MLP	CRFBP-R2 agonist	CRFR2-BP antag	IDE cell inh
Fc1ccc(C(c2nnnn2C2CCCCC2)N2CCCC2)cc1 (centres undefined)	–	–	–	–	–	–
O=C(Cn1nc(CNc2ccc(Cl)cc2)[n+]2c1CCCCC2)c1ccc(Br)cc1	–	–	–	–	55	–
CC(C)Sc1snnc1-c1ccccc1	–	–	–	–	53.6	–
CN(C)c1nc(NCc2ccccc2)nc(SCC(=O)Nc2ccccc2Cl)n1	–	–	–	–	58.3	–
CCc1ccc(CN(C)C(=O)c2ccc3c(c2)OCCO3)cc1	–	–	+	–	–	–
CC(/C=N/Nc1nc(C)cc(C)n1)=C\c1ccc(C(C)C)cc1	–	–	–	–	61.5	–
O=C(C=Cc1ccccn1)c1ccccc1O	·	–	–	–	–	·
CC(C)CN1CCN(C(=O)COC(=O)c2ccc(S(C)(=O)=O)c([N+](=O)[O-])c2)CC1	·	·	+	·	·	·
CC(=O)c1cc(F)c(N2CCN(C(=O)C(C)(C)C)CC2)cc1C	–	–	–	–	74	–
CCCCC(C(=O)O)C(C)CC(=O)Nc1nncs1 (centres undefined)	–	–	–	–	77.0	–
COc1cc2cc(CCCOC(=O)CCCC(=O)O)oc(=O)c2cc1OC	·	–	–	–	–	–
O=C1C2C3C=CC(C3)C2C(=O)N1CCCO (centres undefined)	–	–	–	–	69.4	–
CCOC(=O)c1cc(-c2ccccc2)sc1NC(=O)C(C)(C)C	–	–	–	–	–	–
CCC(=O)NC(c1cc(Cl)c2ccccc2c1O)C(C)C (centres undefined)	·	–	+	–	–	–
CN(C)c1ccc(C(=O)OCC(=O)Nc2ccc(S(N)(=O)=O)cc2)cc1	–	–	–	–	54	–
Cc1cc(-c2nnc(SCC(=O)Nc3cccc(F)c3)n2N)n[nH]1	–	–	–	–	–	–
CCCCCN1CC(=O)N2Cc3[nH]c4ccccc4c3C[C@H]2C1=O	–	–	–	–	–	–
Cc1cc(/C=C2/SC(=S)N(c3ccc([N+](=O)[O-])cc3)C2=O)c(C)n1-c1cccnc1	–	–	–	–	–	–
N#CNC(=Nc1cccc(F)c1)SCc1cccc(F)c1	–	–	–	–	–	–
COc1ccc(CN2CCNC(=O)C2CC(=O)NCCc2c[nH]c3ccccc23)c(OC)c1 (centres undefined)	–	–	–	–	–	–
COc1ccc(NC(=O)C2CCN(S(=O)(=O)c3ccc4c(c3)CC(C)N4C(C)=O)CC2)cc1OC (centres undefined)	–	77	–	–	–	–
Cc1c(C(=O)NCc2ccco2)sc(=O)n1Cc1ccc(S(C)(=O)=O)cc1	·	·	–	·	·	·
Oc1ccccc1CC=NC1CCCCC1	·	–	+	–	–	·
Cc1ccc(S(=O)(=O)C=CS(=O)(=O)c2ccc(C)cc2)cc1	·	·	–	–	–	·
Cn1c(=O)oc2cc(S(=O)(=O)NC3CCCCC3)ccc21	–	–	–	–	–	–
SMILES	TPT1 inhibitor	IDE act	Myeloid diff MLP	CRFBP-R2 agonist	CRFR2-BP antag	IDE cell inh
CCOC(=O)c1ccc(NC(=O)CN(C)S(=O)(=O)c2ccc(OC)cc2)cc1	–	–	+	–	–	–
O=C(CN(Cc1ccc(F)cc1)C(=O)CNS(=O)(=O)c1ccccc1)NCC1CCCO1 (centres undefined)	–	–	–	–	–	–
Cc1ccc(S(=O)(=O)N2C[C@]3(O)C[C@@H]4C(=O)N(c5ccccc5)C(=O)[C@@H]4C[C@]3(OC(=O)Nc3cccs3)C2)cc1	·	·	–	–	–	·
COC(=O)C1CSc2[nH]c(=O)sc2C1c1ccc(O)c(OC)c1 (centres undefined)	–	–	–	–	77.3	–
COc1ccc2c(C)cc(SCc3c(C)noc3C)nc2c1	–	–	+	–	55.5	–
Cc1ccc2oc(=O)c(/C=C(\O)C(C)(C)C)nc2c1	–	–	–	–	–	–
CCc1cccc(C)c1NC(=S)N1CCCCC1c1cccnc1 (centres undefined)	–	–	–	54	–	–
COc1ccc2c(C=Nc3c(C)n(C)n(-c4ccccc4)c3=O)c(O)n(Cc3ccco3)c(=O)c2c1	–	–	+!	–	–	–
Cc1n[nH]c(C)c1CCC(=O)N/N=C/c1cccs1	–	·	–	–	–	–
CNc1nc2[nH]c(=O)c3c(c2s1)OC(N)=C(C#N)C3c1cccc(F)c1 (centres undefined)	–	–	–	103	–	–

Assay outcomes deposited in PubChem by several laboratories.
